Reference: PubChem BioAssay (NCATS)
Records with an inconclusive call do not appear. Active and inactive are the calls of the source. The call rests on the fitted dose curve; in most records, active means well fitted inhibition curve with a large enough effect; inconclusive means small, poorly fitted or top-dose-only effect; inactive means flat fitted curve, though single readings scatter.
Further: nearly all actives have a fitted effect of over 60% in size.

Each compound was assayed on HaCat (assay: Cytotoxic Profiling of Annotated Libraries Using Quantitative High-Throughput Screening (AID 1296008; further: potency means the concentration at half of the fitted maximal effect; on max response: on the % scale 0 is the no-effect control and ±100 the full control effect)). Details: Five cell lines viability, CellTiter-Glo ATP luminescence, 48-72 h; max response: hits give low values.
Method in brief: (§1)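 Cells exposed to compounds for 48 or 72 hr at 37 degrees Celsius. Viability read as ATP-coupled luminescence with CellTiter-Glo after 10 min at room temperature.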
COc1cc([C@@H](CC(=O)O)c2ccc(C)c(CN3C[C@@H](C)Oc4ccccc4S3(=O)=O)c2)cc2nnn(C)c12 was tested, and the max response was -8.19% (inactive). In the case of CCCCn1ccc(N2CCC(c3ccccc3)CC2)c(Cl)c1=O, the outcome is reported as “inactive”. In the case of O=C(NNc1ccccc1)c1ccncc1, the max response is reported as -7.12% (inactive). With COc1ccccc1NC(=O)Nc1ccc2ccccc2c1 the max response was -10% (inactive). For C[C@@H]1COCCN1c1cc(C2(S(C)(=N)=O)CC2)nc(-c2ccnc3[nH]ccc23)n1 (some centres not stated), the Potency was 16.6 µM (active). For COc1cc(O)c(C(=O)CCc2ccc(O)cc2)c(O[C@@H]2O[C@H](CO)[C@@H](O)[C@H](O)[C@H]2O)c1, the outcome was “inactive”. In the case of CN(CCCNC(=O)c1ccc2nc3c(c(Cl)c2c1)CCCC3)Cc1ccccc1, the max response is reported as 1.7% (inactive). O=C(NCc1ccc(Oc2ccccc2)cc1)c1nc(-c2cc(Br)c(O)c(Br)c2)no1 was tested, and the outcome was “inactive”. O=C(Nc1ccc(F)cc1)N1CCc2ccccc2C1c1ccc(C(F)(F)F)cc1 (configuration not stated) was tested, and the Potency was 14.6 µM (active). With CC(C)(C)c1ccc(-c2nc3ccccc3[nH]2)cc1 the max response was -8.47% (inactive). For C=C(C)C(=O)OC1[C@@H]2C(=C)C(=O)O[C@@H]2C[C@@H](C)[C@@H]2C=CC(=O)[C@@]12C (some centres not stated), the outcome was “inactive”. With COc1cc2ncnc(Nc3ccc(Oc4ccccc4)cc3)c2cc1OC the Potency was 7.31 µM (active). In the case of CC1CCC2C(=CCC(O)C2(C)C)C1(C)Cc1c(O)cc(CO)c(C=O)c1O (configuration not stated), the outcome is reported as “inactive”. With CC1(C)CC23[C@@H]4CC(=O)[C@@H]2COC(=O)[C@@H]3CC[C@H]41 the max response was -1.08% (inactive). CCN1CCN(Cc2ccc(-c3cc4c(NC(C)c5ccccc5)ncnc4[nH]3)cc2)CC1 (configuration not stated) was tested, and the Potency was 2.91 µM (active). In the case of CN1CCN(C(=O)c2ccc(Nc3nccc(-c4cccs4)n3)cc2Cl)CC1, the max response is reported as -21.8% (inactive). In the case of CC(C)[C@@H](C)/C=C/[C@@H](C)[C@H]1CC[C@H]2C3=CC=C4C[C@@H](O)CC[C@]4(C)C3=CC[C@]12C, the outcome is reported as “inactive”. With OCC(Cc1ccccc1)Nc1nc(Oc2ccc3c(c2)CCC3)nc2c1ncn2Cc1ccc(-c2ccccc2)cc1 (configuration not stated) the Potency was 18.4 µM (active). CCN(CCCOc1ccc2c(Nc3cc(CC(=O)Nc4cccc(F)c4)[nH]n3)ncnc2c1)CCOP(=O)(O)O was tested, and the Potency was 2.06 µM (active). For O=C1c2c(O[C@@H]3O[C@H](CO)[C@@H](O)[C@H](O)[C@H]3O)cc(O)cc2OC1(O)Cc1ccc(O)cc1 (some centres not stated), the outcome was “inactive”. With CCCCn1c(-c2ccccc2)nc(-c2ccccc2)c1CN(Cc1ccc2c(c1)OCO2)Cc1ccc2c(c1)OCO2 the max response was -27.1% (inactive). For Cc1ccc(C2(COC(=O)C(C)C)CO2)c(OC(=O)C(C)C)c1 (configuration not stated), the outcome was “inactive”. With CCC(C)n1cc(C)c2c(C(=O)NCc3c(C)cc(C)[nH]c3=O)cc(-c3ccc(N4CCNCC4)nc3)cc21 (configuration not stated) the outcome was “inactive”. With COc1cc2ncnc(Oc3cccc(NC(=O)Nc4cc(C(C)(C)C(F)(F)F)on4)c3)c2cc1OC the Potency was 5.17 µM (active). In the case of Nc1ncnc2c1ncn2[C@@H]1O[C@H](CO)C[C@H]1O, the max response is reported as -125% (inactive). In the case of O=[N+]([O-])c1ccc(-[n+]2nc(-c3ccccc3)nn2-c2ccc(I)cc2)cc1, the max response is reported as -29.5% (inactive). In the case of O=C(NC(NC(=S)Nc1ccc(F)c([N+](=O)[O-])c1)C(Cl)(Cl)Cl)C(c1ccccc1)c1ccccc1 (configuration not stated), the max response is reported as -1.87% (inactive). Cc1ccc(C(=O)N2CCN(c3ccc([N+](=O)[O-])cc3)CC2)cc1Cl was tested, and the max response was -12.6% (inactive). For C=C1/C(=C/C=C2\CCC[C@]3(C)[C@@H]([C@H](C)/C=C/C(=O)C4CC4)CC[C@@H]23)C[C@@H](O)C[C@@H]1O, the outcome was “inactive”.

Each compound was assayed on NIH3T3 in the same assay as above. Details: Five cell lines viability, CellTiter-Glo ATP luminescence, 48-72 h; max response: hits give low values.
Method in brief: as §1
For COc1cc([C@@H](CC(=O)O)c2ccc(C)c(CN3C[C@@H](C)Oc4ccccc4S3(=O)=O)c2)cc2nnn(C)c12, the max response was 3.5% (inactive). C[C@@H]1COCCN1c1cc(C2(S(C)(=N)=O)CC2)nc(-c2ccnc3[nH]ccc23)n1 (some centres not stated) was tested, and the Potency was 4.17 µM (active). For CCN1CCN(Cc2ccc(-c3cc4c(NC(C)c5ccccc5)ncnc4[nH]3)cc2)CC1 (configuration not stated), the Potency was 8.2 µM (active).

These compounds were tested on HACAT (assay: qHTS assay to identify novel small-molecules to repurpose for Merkel cell carcinoma treatment (AID 1296009)). Details: MCC and control cell lines, CellTiter-Glo viability, 72 h; at 44.8 µM (top of the series) unless noted.
Method in brief: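 Dose-response viability screen; 72 hr exposure at 37 degree celsius; CellTiter-Glo added, 10 min room temperature, luminescence read; RLUs scaled between no-cell and DMSO wells.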
With CCCCn1ccc(N2CCC(c3ccccc3)CC2)c(Cl)c1=O the outcome was “inactive”. For COc1cc(O)c(C(=O)CCc2ccc(O)cc2)c(O[C@@H]2O[C@H](CO)[C@@H](O)[C@H](O)[C@H]2O)c1, the outcome was “inactive [at 17.4 µM]”. For O=C(NCc1ccc(Oc2ccccc2)cc1)c1nc(-c2cc(Br)c(O)c(Br)c2)no1, the outcome was “inactive”. In the case of C=C(C)C(=O)OC1[C@@H]2C(=C)C(=O)O[C@@H]2C[C@@H](C)[C@@H]2C=CC(=O)[C@@]12C (some centres not stated), the outcome is reported as “inactive”. In the case of CC1CCC2C(=CCC(O)C2(C)C)C1(C)Cc1c(O)cc(CO)c(C=O)c1O (configuration not stated), the outcome is reported as “inactive”. In the case of CC(C)[C@@H](C)/C=C/[C@@H](C)[C@H]1CC[C@H]2C3=CC=C4C[C@@H](O)CC[C@]4(C)C3=CC[C@]12C, the outcome is reported as “inactive”. In the case of O=C1c2c(O[C@@H]3O[C@H](CO)[C@@H](O)[C@H](O)[C@H]3O)cc(O)cc2OC1(O)Cc1ccc(O)cc1 (some centres not stated), the outcome is reported as “inactive [at 17.4 µM]”. For Cc1ccc(C2(COC(=O)C(C)C)CO2)c(OC(=O)C(C)C)c1 (configuration not stated), the outcome was “inactive”. With CCC(C)n1cc(C)c2c(C(=O)NCc3c(C)cc(C)[nH]c3=O)cc(-c3ccc(N4CCNCC4)nc3)cc21 (configuration not stated) the outcome was “inactive”. C=C1/C(=C/C=C2\CCC[C@]3(C)[C@@H]([C@H](C)/C=C/C(=O)C4CC4)CC[C@@H]23)C[C@@H](O)C[C@@H]1O was tested, and the outcome was “inactive”.
